Shown are actives, neighbours in structure and some others; about 2.4% of the full set was active somewhere.
Pol eta inh – DNA polymerase eta (human) inhibition; Potency, µM (top dose mostly 114 µM), most hits filed as inhibitors; 1.2% of 390,000 active; recombinant Pol eta, fluorescent DNA replication assay; AID 588591; Q9Y253
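Fluorescent replication assay: 50 nM final substrate added after a 15 min room-temperature compound preincubation with 10 nM enzyme. Signal taken at 0 min and again at 10 min.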
Pol iota inh – blocks human DNA polymerase iota activity | Pol iota fluorescent replication assay, 10 min | Potency, µM (doses to about 115 µM), actives largely listed as inhibitors | 1% of 390,000 active
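Fluorescent replication assay read twice, at 0 min and 10 min after adding 50 nM (final) substrate. Enzyme (10 nM) and compounds were first incubated 15 min at room temperature; enzyme-free buffer wells were negative controls.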
POLK inh – DNA polymerase kappa (human) inhibition; Q9UBT6; purified Pol kappa, fluorescent DNA synthesis assay, 10 min; Potency, µM (highest dose often 107 µM), hits mostly inhibitors; 0.53% of 400,000 active; AID 588579
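Here, compound and 10 nM enzyme are combined for 15 min at room temperature; adding 50 nM substrate (final) starts DNA synthesis, tracked by fluorescence at 0 and 10 min against buffer-only wells.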
FEN1 inh – inhibitors of human flap endonuclease 1. P39748. Recombinant FEN1 flap cleavage, fluorescence, 15 min. Potency, µM (series often up to 114 µM), usual class: inhibitors. 0.35% of 390,000 active; further: nearly all actives have a fitted effect of over 65% in size
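Compounds are tested as a concentration series against 10 nM FEN1; after a 15 min room-temperature preincubation, 50 nM substrate starts cleavage, with plate reads at 0 and 15 min. Normalized responses are fitted by a Hill equation.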
POLB inh – inhibitors of human DNA polymerase beta | P06746 | Pol beta primer extension/strand displacement, fluorescence kinetic | Potency, µM (series often up to 114 µM), most hits filed as inhibitors | 1.3% of 340,000 active | AID 485314
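Pol beta (10 nM) and compounds were preincubated 15 min at room temperature, then 50 nM substrate (final) started primer extension/strand displacement. Reads were taken at 0 and 10 min; concentration-response data were fitted to a four-parameter Hill equation.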
TDP1 block – TDP1 (human) enzyme inhibition; Q9NUW8; recombinant TDP1, AlphaScreen DNA substrate cleavage; Potency, µM (doses to about 130 µM), usual class: inhibitors; 0.28% of 350,000 active; AID 485290; further: nearly all actives have a fitted effect of over 40% in size
Target sequence (Q9NUW8 whole entry, looked up): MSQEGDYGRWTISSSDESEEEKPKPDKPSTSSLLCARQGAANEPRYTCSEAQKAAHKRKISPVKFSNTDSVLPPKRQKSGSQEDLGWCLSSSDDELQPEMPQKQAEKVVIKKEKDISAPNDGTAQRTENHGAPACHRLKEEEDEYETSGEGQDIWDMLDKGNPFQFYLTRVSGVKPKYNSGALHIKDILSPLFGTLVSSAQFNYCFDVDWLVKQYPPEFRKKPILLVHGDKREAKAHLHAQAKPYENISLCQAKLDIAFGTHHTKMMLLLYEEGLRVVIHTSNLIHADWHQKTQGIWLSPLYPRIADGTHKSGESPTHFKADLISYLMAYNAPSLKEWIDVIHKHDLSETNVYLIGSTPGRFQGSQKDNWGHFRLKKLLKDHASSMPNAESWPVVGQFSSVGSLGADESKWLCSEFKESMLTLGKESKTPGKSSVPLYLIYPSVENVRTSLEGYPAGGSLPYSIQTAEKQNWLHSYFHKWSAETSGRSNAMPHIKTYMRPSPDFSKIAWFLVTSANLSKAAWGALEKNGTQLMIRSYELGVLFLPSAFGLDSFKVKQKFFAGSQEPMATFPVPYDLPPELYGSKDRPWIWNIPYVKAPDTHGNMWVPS
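Steps: enzyme plus compound, 15 min RT; add biotin/phosphotyrosine-FITC oligonucleotide (15 nM final), react 5 min; add donor/acceptor beads (10 ug/ml final), 10 min; read AlphaScreen. Tdp1 at 1 nM final.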
BAZ2B inh – confirmation of human BAZ2B bromodomain inhibitors. shares compounds with POLK inh. AlphaScreen BAZ2B / biotin-H3K14Ac peptide displacement. Potency, µM, most hits filed as inhibitors. 100% of 25 active. AID 588809; calls by dose curve
BAZ2B bead ctr – AlphaScreen signal interference, BAZ2B hit counter-screen. Potency, µM (series often up to 57.1 µM), hits mostly inhibitors. shares compounds with POLK inh. AlphaScreen biotin-His6 peptide bead counterscreen, signal decrease. 25 tested, under 10 active;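 active means clear concentration-dependent signal drop in the bead assay lacking the target, so a primary-screen artifact; inconclusive means weak, partial or single-dose response; inactive means no response, so a real primary hit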
TbPGK inh – blocks T. brucei phosphoglycerate kinase; shares compounds with POLK inh; TbPGK coupled GAPDH assay, Kinase-Glo luminescence; Potency, µM (doses to about 57.5 µM), hits mostly inhibitors; 79% of 500 active; further: nearly all actives have a fitted effect of over 65% in size
Pol iota confirm – Human Pol iota inhibitor confirmatory assay; shares compounds with POLK inh; Pol iota primer extension, TAMRA/BHQ fluorescence; Potency, µM, hits mostly inhibitors; 77% of 1,500 active; AID 720496
Of the large screens only hits and unclear results are named; the others gave an inactive call (follow-up assays come after a bar, where shown); ! = repeats disagree. Unless noted, the call rests on the fitted dose curve; in most records, active means well fitted curve in the direction sought with a large enough effect; inconclusive means small, poorly fitted or top-dose-only effect, or another doubt; inactive means no such curve, though single readings can be large; an effect the other way counts as inactive or inconclusive.

CN(C)NC(=O)CCC(=O)O	none (no result: Pol eta inh, Pol iota inh, POLK inh, FEN1 inh, POLB inh)
COc1cc(/C=C/c2nc3ccccc3c(=O)n2-c2ccccc2O)ccc1O	none (no result: TDP1 block)
CN1CCc2cc3c(c4c2C1Cc1ccccc1-4)OCO3 (stereo not drawn)	Pol iota inh inconclusive, FEN1 inh inconclusive, POLB inh 16µM (no result: TDP1 block)
C=CCc1cc(C=C2C(=O)NC(=O)NC2=O)cc(OC)c1OCc1ccc(C(=O)O)cc1	Pol eta inh 50µM, Pol iota inh inconclusive, FEN1 inh inconclusive, POLB inh inconclusive
C/C1=C/C(=O)O[C@@H]2C[C@@H](CC[C@H](C)/C=C\CC1)O[C@@](O)(C1CSC(=O)N1)C2 (stereo partly drawn)	none (no result: Pol eta inh, Pol iota inh, FEN1 inh, POLB inh)
ClC1=C(Cl)C(Cl)(C2(Cl)C(Cl)=C(Cl)C(Cl)=C2Cl)C(Cl)=C1Cl	POLK inh 6.7µM (no result: Pol eta inh, Pol iota inh, FEN1 inh, POLB inh)
CN(C)[C@@H]1C(=O)C(C(N)=O)=C(O)[C@@]2(O)C(=O)C3=C(O)c4c(O)cccc4[C@@](C)(O)C3[C@H](O)C12 (stereo partly drawn)	Pol eta inh 32µM!, Pol iota inh 13µM, POLK inh 8.9µM!, FEN1 inh 16µM! (no result: POLB inh, TDP1 block) | Pol iota confirm inconclusive
O=c1[nH]c(=S)[nH]c(O)c1N=Nc1ccc(S(=O)(=O)N2CCOCC2)cc1	Pol eta inh 50µM, Pol iota inh inconclusive, POLB inh inconclusive, TDP1 block 20µM
Cc1cccc(N2C(=O)NC(=O)/C(=C/c3cc4c(cc3[N+](=O)[O-])OCO4)C2=O)c1	Pol iota inh inconclusive, POLK inh 89µM
Oc1cc[c]([Hg][Cl])cc1	none (no result: Pol eta inh, Pol iota inh, FEN1 inh, POLB inh, TDP1 block)
O=C1NC(=S)NC(=O)C1=Cc1ccc(OCc2ccccc2)cc1	none (no result: POLB inh, TDP1 block)
O=C(O)COc1ccc(Br)cc1C(c1c(C(=O)O)[nH]c2ccccc12)c1c(C(=O)O)[nH]c2ccccc12	Pol eta inh 89µM, Pol iota inh inconclusive, POLK inh inconclusive, FEN1 inh inconclusive (no result: TDP1 block)
CN(C)C(=O)Nc1cccc(C(F)(F)F)c1	none (no result: Pol eta inh, Pol iota inh, POLK inh, FEN1 inh, POLB inh)
O=[N+]([O-])c1ccc(NCc2ccccc2)c2nonc12	Pol iota inh 32µM
Cc1cccc(C)c1N	none (no result: Pol eta inh, Pol iota inh, POLK inh, FEN1 inh, POLB inh)
O=c1[nH]c(=S)[nH]c(O)c1N=Nc1cc(S(=O)(=O)Nc2ccc(Cl)cc2)ccc1Cl	Pol eta inh 79µM, Pol iota inh inconclusive, FEN1 inh inconclusive (no result: POLB inh)
CC(=O)[C@H]1CC[C@H]2C3CC[C@H]4C[C@](C)(O)CC[C@]4(C)C3CC[C@]12C (stereo partly drawn)	none (no result: Pol eta inh, Pol iota inh, FEN1 inh, POLB inh)
C=CCc1cc(C=C2C(=O)N(C)C(=O)N(C)C2=O)cc(OCC)c1OCc1ccccc1	Pol eta inh inconclusive (no result: TDP1 block)
COc1cc(/C=C/c2nc3ccccc3c(=O)n2-c2cccc(O)c2)ccc1O	Pol eta inh inconclusive, Pol iota inh 18µM, POLK inh inconclusive, FEN1 inh inconclusive, POLB inh inconclusive, TDP1 block inconclusive
O=C1NC(=S)SC1=Cc1ccc(N(CCCl)CCCl)cc1	Pol eta inh 79µM, Pol iota inh 16µM, POLK inh inconclusive, FEN1 inh inconclusive (no result: POLB inh, TDP1 block)
C[C@@H]1Cc2c(Cl)cc(C(=O)N[C@H](Cc3ccccc3)C(=O)O)c(O)c2C(=O)O1	none (no result: Pol eta inh, Pol iota inh, FEN1 inh, POLB inh)
CN(C)C1C(=O)C(C(N)=O)=C(O)[C@@]2(O)C(=O)C3=C(O)c4c(O)cccc4[C@@](C)(O)C3[C@H](O)C12 (stereo partly drawn)	POLK inh 10µM (no result: Pol eta inh, Pol iota inh, FEN1 inh, POLB inh, TDP1 block)
C=CCn1c(O)c(C=NCCCn2ccnc2)c(=O)[nH]c1=O	POLB inh 0.32µM
N#Cc1ncc(Br)cn1	none (no result: Pol eta inh, POLB inh, TDP1 block)
O=[N+]([O-])c1cc(-c2ccc([As](=O)(O)O)cc2)ccc1[As](=O)(O)O	POLB inh 20µM, TDP1 block 35µM (no result: Pol eta inh, Pol iota inh, POLK inh, FEN1 inh)
N[C@H](CCCP(=O)(O)O)C(=O)O	none (no result: Pol eta inh, Pol iota inh, FEN1 inh, POLB inh)
O=c1c2ccccc2nc(/C=C/c2ccc(O)c(O)c2)n1-c1ccccc1	Pol eta inh 18µM, Pol iota inh inconclusive, POLB inh inconclusive (no result: TDP1 block)
CC1=CC(=O)c2c(O)cccc2C1=O	POLK inh 10µM! (no result: Pol eta inh, Pol iota inh, FEN1 inh, POLB inh)
CCN(CC)C(=O)c1ccc2c(c1)C1C=CCC1C(C(=O)O)N2 (stereo not drawn)	Pol eta inh 4µM, Pol iota inh 13µM, POLK inh inconclusive, FEN1 inh inconclusive, POLB inh 35µM (no result: TDP1 block) | TbPGK inh inconclusive
FC(F)(F)c1ccc(Cl)cc1	none (no result: Pol eta inh, Pol iota inh, POLK inh, FEN1 inh, POLB inh)
C[C@@H]1CC[C@@]2(OC1)O[C@H]1[C@@H](O)[C@H]3[C@@H]4CC[C@H]5C[C@@H](O[C@@H]6O[C@H](CO)[C@H](O[C@@H]7O[C@H](CO)[C@@H](O)[C@H](O[C@@H]8OC[C@@H](O)[C@H](O)[C@H]8O)[C@H]7O[C@@H]7O[C@H](CO)[C@@H](O)[C@H](O[C@@H]8O[C@H](CO)[C@@H](O)[C@H](O)[C@H]8O)[C@H]7O)[C@H](O)[C@H]6O)[C@H](O)C[C@]5(C)[C@H]4CC[C@]3(C)[C@H]1[C@@H]2C	none (no result: Pol eta inh, Pol iota inh, POLK inh, FEN1 inh, POLB inh)
c1ccc2cc3c(cc2c1)-c1cccc2cccc-3c12	none (no result: Pol eta inh, Pol iota inh, POLK inh, FEN1 inh, POLB inh)
COc1ccc2c(c1OC)C(=O)OC2c1c(O)n(C2CCCCC2)c(=O)[nH]c1=O (stereo not drawn)	Pol iota inh 25µM
CN(C)[C@@H]1C(=O)C(C(N)=O)=C(O)[C@]2(O)C(=O)C3=C(O)c4c(O)cccc4[C@@](C)(O)[C@H]3[C@H](O)[C@@H]12	POLK inh 4.7µM (no result: Pol eta inh, Pol iota inh, FEN1 inh, POLB inh, TDP1 block)
COc1ccc(C(=O)C2CCCN(Cc3ccon3)C2)c(OC)c1 (stereo not drawn)	Pol eta inh inconclusive, Pol iota inh 89µM, POLK inh inconclusive (no result: TDP1 block)
O=c1cc(OCc2ccccc2)cc[nH]1	none (no result: POLB inh) | BAZ2B inh 2.2 | BAZ2B bead ctr 10µM

Screening results: PubChem, National Center for Advancing Translational Sciences (NCATS)
